# Screens as filed in PubChem.
# SRC3 TRFRET art: TR-FRET artefact, counter-screen to PPARgamma/SRC-3 agonist assay | PPARgamma/SRC-3 format; hits give high values | TR-FRET ratio at 8 µM | hit rate 0.39% among 99,000 | AID 1048
# PPARg SRC2 recr: agonists of SRC-2 recruitment by human PPARgamma | PPARgamma LBD-SRC-2 recruitment, biochemical | hit rate 0.34% among 200,000 | AID 1032 | activation, % at 8 µM | P37231; in the data active = activation above about 22%
# Target sequence (P37231 whole entry, looked up, the tested form may be a part): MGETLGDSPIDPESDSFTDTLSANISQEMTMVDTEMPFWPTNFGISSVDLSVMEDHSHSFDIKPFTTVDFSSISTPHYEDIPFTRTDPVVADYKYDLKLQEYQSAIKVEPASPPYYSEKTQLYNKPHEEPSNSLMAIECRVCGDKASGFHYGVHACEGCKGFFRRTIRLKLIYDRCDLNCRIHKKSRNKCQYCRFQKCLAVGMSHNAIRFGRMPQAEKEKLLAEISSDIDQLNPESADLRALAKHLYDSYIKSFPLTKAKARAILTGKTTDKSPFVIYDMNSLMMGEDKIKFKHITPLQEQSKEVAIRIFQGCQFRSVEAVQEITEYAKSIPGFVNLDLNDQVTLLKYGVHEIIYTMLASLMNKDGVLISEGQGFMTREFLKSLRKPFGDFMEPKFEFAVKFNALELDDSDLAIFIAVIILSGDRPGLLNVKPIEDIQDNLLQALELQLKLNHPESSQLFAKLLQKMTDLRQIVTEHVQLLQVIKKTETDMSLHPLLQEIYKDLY
# SRC2 TRFRET art: TR-FRET artefact, counter-screen to PPARgamma/SRC-2 agonist assay; hits give high values; TR-FRET ratio at 8 µM; hit rate 0.4% among 200,000; AID 1049
# SRC1 TRFRET art: counter-screen for PPARgamma SRC-1 recruitment agonists: TR-FRET artefact; TR-FRET detection artefact counter-screen, emission ratio; hits give high values; TR-FRET ratio at 8 µM; hit rate 0.34% among 99,000; AID 1051; in the data active = TR-FRET ratio above about 2300
# PPARg SRC-3 ag: promotes SRC-3 coactivator recruitment by human PPARgamma; activation, % at 8 µM; biochemical PPARgamma/SRC-3 coactivator recruitment assay; P37231; hit rate 0.26% among 200,000; in the data active = activation above about 23%
# PPARg SRC-1 ag: promotes SRC-1 coactivator recruitment by human PPARgamma | P37231 | PPARgamma-SRC-1 coactivator recruitment biochemical assay | activation, % at 8 µM | hit rate 0.41% among 200,000 | AID 631; in the data active = activation above about 19%
# Hits are given with their value; n = inactive; x = not tested or not shown. Most compounds without a hit are left out; they make up all but 0.84% or so of the library. Rule as the data show it, unless noted: active = TR-FRET ratio above about 2000; inactive = the rest.
SMILES,SRC3 TRFRET art,PPARg SRC2 recr,SRC2 TRFRET art,SRC1 TRFRET art,PPARg SRC-3 ag,PPARg SRC-1 ag
C/C(=N/NC(=O)c1cccc(N2CCCC2=O)c1)c1ccncc1,n,n,n,n,n,n
O=C(NC(=S)Nc1ccc(S(=O)(=O)Nc2nccs2)cc1)c1ccccc1,n,n,n,n,n,n
O=C(Nc1ccc(F)cc1F)c1csc(-c2cccs2)n1,n,n,2010,n,n,n
COC(=O)c1cccc(NC(=O)COc2cccc([N+](=O)[O-])c2)c1,n,n,n,n,n,n
Cc1cc(C)c(S(=O)(=O)NCc2ccc3c(c2)cc(C)n3C)c(C)c1,x,n,2083,x,n,n
Cc1cccc(C(C)C)c1NC(=O)c1ccc(COc2ccc3c(C)cc(=O)oc3c2)cc1,2221,n,2255,2539,n,n
O=S(=O)(c1ccccc1Br)N1CCC(O)(c2cccnc2)CC1,n,n,n,n,n,n
CC(=O)OC[C@H]1O[C@H](C/C=N/OC[C@@H](O)[C@H]2O[C@@H]3OC(C)(C)O[C@@H]3[C@H]2O)C=C[C@@H]1OC(C)=O,n,n,n,n,n,n
CN(Cc1ccc(OC(F)F)cc1)Cc1nc2c(Br)cc(Br)cc2c(=O)[nH]1,2068,n,n,n,n,n
COCCNc1oc(-c2cccs2)nc1S(=O)(=O)c1ccc(C)cc1,n,n,n,n,n,n
O=C(CCSCc1ccccc1Cl)NCc1cccs1,n,n,n,2618,n,28
N#CC1=C(N)OC2=C(CCC/C2=C/c2ccoc2)C1c1ccoc1 (stereo unspecified),x,n,n,x,31,n
CCCN(CCC)CCCNC(=O)c1nn(-c2cccc(OC)c2)c(=O)c2ccccc12,n,n,n,n,n,n
O=C(COc1ccccc1Br)Nc1ccccc1C(F)(F)F,n,n,n,n,n,n
COc1ccc(-c2cc(-c3ccc(Br)cc3)nc3ncnn23)cc1OC,x,n,2400,x,n,n
CCc1nc2ccccc2n1CC1CC1(Cl)Cl (stereo unspecified),n,n,n,n,n,n
COc1ccc(NS(=O)(=O)c2ccc(N3CCOCC3)c(NC(=O)c3ccc(OC)cc3)c2)cc1,n,n,n,n,n,n
CC(C)C(=O)Nc1ccc2nn(-c3ccccc3)nc2c1,n,n,n,n,n,n
Cc1cccc(N(CC(=O)N2CCN(c3ccc(F)cc3)CC2)S(C)(=O)=O)c1C,n,n,n,2469,n,29
CC(C)N(C(=O)Cn1cc(SCC(=O)NCC2CCCO2)c2ccccc21)C(C)C (stereo unspecified),n,n,n,n,n,n
NC(=O)c1cc(N=Nc2c(N)[nH]n(-c3c(Cl)cc(Cl)cc3Cl)c2=O)ccc1Cl,n,n,n,n,n,n
COc1ccc(C(=O)Nc2cc(C)c3c(=O)oc4ccccc4c3n2)cc1,x,n,n,x,n,24
CCN(CC)S(=O)(=O)c1ccc(C(=O)NCc2n[nH]c(=S)n2-c2ccc(Cl)c(Cl)c2)cc1,n,n,n,n,n,n
Cn1c(-c2ccco2)n[nH]c1=S,n,n,n,n,n,n
CSc1cccc(NC(=O)CN2C(=O)c3ccccc3S2(=O)=O)c1,x,22,n,x,n,n
SMILES,SRC3 TRFRET art,PPARg SRC2 recr,SRC2 TRFRET art,SRC1 TRFRET art,PPARg SRC-3 ag,PPARg SRC-1 ag
O=C(Nc1ccc([N+](=O)[O-])cc1)N1CCCCC1,n,n,n,n,n,n
Cc1onc(-c2ccccc2)c1C(=O)Nc1nc(-c2ccccc2)cs1,x,n,2194,x,n,n
Cc1cc(C(=O)COC(=O)CNS(=O)(=O)c2ccc3ccccc3c2)c(C)n1-c1ccccc1,n,n,n,n,n,n
CCCCN(CC)CCCNC(=O)CC1Nc2ccccc2NC1=O (stereo unspecified),x,22,n,x,n,n
Cn1c(/C(C#N)=C(\O)COc2ccc3ccccc3c2)nc2ccccc21,n,31.8,2360,n,n,n
CC1Cc2ccccc2N1C(=O)CSc1nnnn1-c1ccc2c(c1)OCCO2 (stereo unspecified),x,n,2058,x,n,n
Cc1cc(C)nc(NC(=O)c2cc(-c3ccc(C)s3)nc3ccccc23)c1,2323,n,n,n,n,n
Cc1ccc(-n2c(C)cc(C(=O)COc3c(CO)cc(F)cc3CO)c2C)cc1C,n,22.2,n,n,n,n
CCN(CC)S(=O)(=O)c1cc(NC(=O)CSc2nccn2C)ccc1C,n,n,n,n,n,n
CC(C)C(=O)N1C2CCC1CC(O)(c1ccc(F)cc1)C2 (stereo unspecified),x,n,n,x,48,n
O=C(Nc1nc(-c2ccc(S(=O)(=O)N3CCCC3)cc2)cs1)c1cccs1,x,n,n,x,n,n
COc1ccc(C(=O)/C=C/Nc2ccc(S(=O)(=O)Nc3onc(C)c3C)cc2)cc1,n,n,n,n,n,n
CCOC(=O)c1cnc2c(C(F)(F)F)cccc2c1N1CCOCC1,x,n,n,x,n,n
CCN(CC)c1ccc2cc(-c3nc4ccccc4n3C)c(=O)oc2c1,x,n,n,x,n,n
CCOC(=O)CSC(=S)NC(=O)c1ccc(OC)cc1,n,n,1985,2487,n,n
O=C(c1cc(COc2ccc(F)cc2Cl)on1)N1CCCC(OCc2cccnc2)C1 (stereo unspecified),n,40,2120,n,n,n
Cc1ccccc1C(=O)N1CCc2cc(-c3nc(NC(=O)Cc4ccc5c(c4)OCO5)sc3C)ccc21,2401,n,2157,n,n,n
CSC(=NC#N)N1CCN(c2ccc([N+](=O)[O-])cc2)CC1,n,n,n,n,n,n
Oc1ccc(NCc2ccccc2OCc2ccccc2)cc1,n,29,2166,n,n,n
O=C(Cn1c(=S)[nH]c2ncccc2c1=O)NCCc1ccccc1,n,n,n,2328,n,n
CCOC(=O)CNC(=S)n1cnc(N)n1,n,n,n,n,n,n
C=CCNC(=O)c1ccc(-c2nc(-c3ccc(Cl)cc3Cl)cs2)cc1,x,n,n,x,n,19
Cc1ccc(N2C(=O)C3N=NN(CC(=O)N4N=C(c5ccccc5)CC4c4ccccc4)C3C2=O)cc1 (stereo unspecified),n,n,n,n,n,n
CS(=O)(=O)N1CCC(Oc2ccccc2C(=O)NC(C2CC2)C2CC2)CC1,n,n,n,n,n,n
CCc1cc2cc(C(=O)Nc3ccc(C)cc3)sc2s1,x,23.8,n,x,n,n
O=c1c(Cl)c(Nc2cccc(Cl)c2)cnn1-c1nc2ccccc2s1,2400,n,2092,n,n,n
Cc1cc(Cl)ccc1Oc1ncnc2oc(-c3ccccc3)cc12,x,n,n,x,62,n
O=C(Oc1ccc(Cl)c2cccnc12)N1CCCCC1,n,n,n,n,n,n
